Reference: PubChem BioAssay (NCI)
This is part of a sample that, as a whole, favours compounds with a hit. Of some 83,000 tested, about 20% had one in any assay.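 Values shown are percent growth following 48 h exposure of cells in 96-well plates to a single concentration of compound; below 10 was considered active.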 Calls of active or inactive are those of the source.

Tests used:
Assay in all cases: NCI-60 one-dose screen, 48 h (100 = growth as untreated, 0 = no growth, -100 = all killed)
Settings in all cases: 10 µM unless noted
NCI-H23 lung = tested on: NCI-H23 lung
NCI-H226 lung = tested on: NCI-H226 lung
NCI-H322M lung = tested on: NCI-H322M lung
HOP-62 NSCLC = tested on: HOP-62 NSCLC
NCI-H460 lung = tested on: NCI-H460 lung
HOP-92 NSCLC = tested on: HOP-92 NSCLC
NCI-H522 lung = tested on: NCI-H522 lung
A549/ATCC NSCLC = tested on: A549/ATCC NSCLC
786-0 renal = tested on: 786-0 renal
COLO 205 colon = tested on: COLO 205 colon
DU-145 prostate = tested on: DU-145 prostate
K-562 leukemia = tested on: K-562 leukemia
MALME-3M melanoma = tested on: MALME-3M melanoma
MDA-MB-231 breast = tested on: MDA-MB-231 breast
RXF 393 renal = tested on: RXF 393 renal
SF-268 CNS = tested on: SF-268 CNS
SF-295 CNS = tested on: SF-295 CNS
SF-539 CNS = tested on: SF-539 CNS
UACC-257 melanoma = tested on: UACC-257 melanoma
M14 melanoma = tested on: M14 melanoma

Measured: growth

CCCCCCCCCCCCC[N+](C)(C)Cc1ccccc1
inactive: NCI-H322M lung 82.5% | A549/ATCC NSCLC 40.5% | SF-295 CNS 13.5%
active: NCI-H23 lung -22.8% | NCI-H226 lung -8.07% | HOP-62 NSCLC -73.1% | NCI-H460 lung 0.965% | HOP-92 NSCLC -64.3% | NCI-H522 lung -60.1% | 786-0 renal -56.1% | COLO 205 colon -91.8% | DU-145 prostate 0.808% | K-562 leukemia 2.97% | MALME-3M melanoma -44.7% | MDA-MB-231 breast -55.6% | RXF 393 renal -73.3% | SF-268 CNS -84.5% | SF-539 CNS -73% | UACC-257 melanoma -44.2% | M14 melanoma -66.6%

Cn1ncc2c(=O)nc3c(-c4ccccc4)n[nH]n3c21
inactive: NCI-H23 lung 101% | NCI-H226 lung 91.9% | NCI-H322M lung 80.9% | HOP-62 NSCLC 95.5% | NCI-H460 lung 103% | HOP-92 NSCLC 116% | NCI-H522 lung 73.2% | A549/ATCC NSCLC 101% | 786-0 renal 99.9% | COLO 205 colon 119% | DU-145 prostate 101% | K-562 leukemia 119% | MALME-3M melanoma 98.6% | MDA-MB-231 breast 102% | RXF 393 renal 121% | SF-268 CNS 101% | SF-295 CNS 84.5% | SF-539 CNS 96.2% | UACC-257 melanoma 98.7% | M14 melanoma 104%

COC(=O)c1ccc(NC(=O)c2ccc(-c3cccc([N+](=O)[O-])c3)o2)cc1
inactive: NCI-H23 lung 87.3% | NCI-H226 lung 73.9% | NCI-H322M lung 94.3% | HOP-62 NSCLC 107% | NCI-H460 lung 101% | HOP-92 NSCLC 94.6% | NCI-H522 lung 94.2% | A549/ATCC NSCLC 108% | 786-0 renal 103% | COLO 205 colon 108% | DU-145 prostate 110% | K-562 leukemia 105% | MALME-3M melanoma 90.3% | MDA-MB-231 breast 90.3% | RXF 393 renal 92.7% | SF-268 CNS 97.6% | SF-295 CNS 94.9% | SF-539 CNS 90.5% | UACC-257 melanoma 102% | M14 melanoma 101%

O=C1/C(=C/c2cn(-c3ccccc3)nc2-c2ccccc2)SC(=S)N1CCc1ccccc1
inactive: NCI-H23 lung 102% | NCI-H226 lung 99.4% | NCI-H322M lung 113% | HOP-62 NSCLC 94% | NCI-H460 lung 102% | HOP-92 NSCLC 122% | NCI-H522 lung 93.5% | A549/ATCC NSCLC 111% | 786-0 renal 106% | COLO 205 colon 116% | DU-145 prostate 110% | K-562 leukemia 108% | MALME-3M melanoma 104% | MDA-MB-231 breast 106% | RXF 393 renal 111% | SF-268 CNS 95.5% | SF-295 CNS 103% | SF-539 CNS 106% | UACC-257 melanoma 113% | M14 melanoma 102%

COc1ccc(-c2cc(NC(=O)Nc3ccc4ncsc4c3)no2)cc1
inactive: NCI-H23 lung 100% | NCI-H226 lung 101% | NCI-H322M lung 107% | HOP-62 NSCLC 111% | NCI-H460 lung 99.9% | HOP-92 NSCLC 105% | NCI-H522 lung 88.3% | A549/ATCC NSCLC 103% | 786-0 renal 99.1% | COLO 205 colon 125% | DU-145 prostate 108% | K-562 leukemia 101% | MALME-3M melanoma 112% | MDA-MB-231 breast 103% | RXF 393 renal 129% | SF-268 CNS 105% | SF-295 CNS 89.1% | SF-539 CNS 102% | UACC-257 melanoma 115% | M14 melanoma 106%

O=C(N/N=C/c1c[nH]c2ccccc12)c1cc(-c2ccccc2)on1
inactive: NCI-H23 lung 93.6% | NCI-H226 lung 87.6% | NCI-H322M lung 82.9% | HOP-62 NSCLC 98.8% | NCI-H460 lung 98.1% | HOP-92 NSCLC 92.1% | NCI-H522 lung 75% | A549/ATCC NSCLC 96.7% | 786-0 renal 97.9% | COLO 205 colon 113% | DU-145 prostate 100% | K-562 leukemia 55.4% | MALME-3M melanoma 94.8% | MDA-MB-231 breast 89.4% | RXF 393 renal 97.8% | SF-268 CNS 85.9% | SF-295 CNS 98.2% | SF-539 CNS 84.6% | UACC-257 melanoma 102% | M14 melanoma 88.6%

COc1ccc(Nc2nc(SC)nc(-c3cccc([N+](=O)[O-])c3)c2C#N)cc1
inactive: NCI-H23 lung 73.6% | NCI-H226 lung 18.3% | NCI-H322M lung 65.8% | HOP-62 NSCLC 44.5% | NCI-H460 lung 30.4% | HOP-92 NSCLC 61.3% | NCI-H522 lung 80.8% | A549/ATCC NSCLC 31.4% | 786-0 renal 21.8% | COLO 205 colon 81.5% | DU-145 prostate 80.6% | K-562 leukemia 93.6% | MALME-3M melanoma 61.7% | MDA-MB-231 breast 45.1% | RXF 393 renal 60% | SF-268 CNS 71.6% | SF-295 CNS 69.3% | SF-539 CNS 69% | UACC-257 melanoma 89.5% | M14 melanoma 74.9%

CCOC(=O)c1sc2nc(-c3cccc(O)c3)nc(N3CCOCC3)c2c1C
inactive: NCI-H23 lung 69.3% | NCI-H226 lung 82.8% | NCI-H322M lung 70.7% | HOP-62 NSCLC 68.5% | NCI-H460 lung 68.2% | HOP-92 NSCLC 30.8% | NCI-H522 lung 46.1% | A549/ATCC NSCLC 47.4% | 786-0 renal 67.7% | COLO 205 colon 105% | DU-145 prostate 38.9% | K-562 leukemia 60.5% | MALME-3M melanoma 62.7% | MDA-MB-231 breast 47.6% | RXF 393 renal 18.4% | SF-268 CNS 48.9% | SF-295 CNS 81% | SF-539 CNS 51.3% | UACC-257 melanoma 82.6% | M14 melanoma 69.2%

Cn1c(O)c(N=NC(=O)c2cc(-c3ccccc3)on2)c2ccccc21
inactive: NCI-H23 lung 88.5% | NCI-H226 lung 88.4% | NCI-H322M lung 108% | HOP-62 NSCLC 102% | NCI-H460 lung 100% | HOP-92 NSCLC 105% | NCI-H522 lung 89.9% | A549/ATCC NSCLC 108% | 786-0 renal 100% | COLO 205 colon 130% | DU-145 prostate 107% | K-562 leukemia 116% | MALME-3M melanoma 88.7% | MDA-MB-231 breast 95.6% | RXF 393 renal 104% | SF-268 CNS 100% | SF-295 CNS 99.8% | SF-539 CNS 99.9% | UACC-257 melanoma 119% | M14 melanoma 101%

COc1ccc(-n2nc(C)c3c(Nc4ccc(NC(=O)Nc5cc(C(F)(F)F)ccc5F)cc4)ncnc32)cc1
inactive: NCI-H23 lung 32.7% | NCI-H226 lung 73.8% | NCI-H322M lung 11% | NCI-H460 lung 13.7% | HOP-92 NSCLC 32.9% | A549/ATCC NSCLC 22.9% | 786-0 renal 11.3% | COLO 205 colon 15.2% | DU-145 prostate 63.6% | MALME-3M melanoma 38.9% | SF-268 CNS 42.6% | SF-539 CNS 16.8% | UACC-257 melanoma 45%
active: HOP-62 NSCLC -38.6% | NCI-H522 lung -12% | K-562 leukemia 6.88% | MDA-MB-231 breast -9.99% | RXF 393 renal -13.2% | SF-295 CNS -32.1% | M14 melanoma -29.6%

COc1cc2c(cc1-c1c(C)noc1C)ncc1nc(C3CCOCC3)n([C@@H](C)COC(F)F)c12
inactive: NCI-H23 lung 64.6% | NCI-H226 lung 58.2% | NCI-H322M lung 48.3% | HOP-62 NSCLC 35% | NCI-H460 lung 61% | HOP-92 NSCLC 31.8% | NCI-H522 lung 33.9% | A549/ATCC NSCLC 42.4% | 786-0 renal 49.6% | COLO 205 colon 26.9% | DU-145 prostate 73.1% | K-562 leukemia 34.2% | MALME-3M melanoma 66.3% | MDA-MB-231 breast 42.8% | RXF 393 renal 59.4% | SF-268 CNS 70.8% | SF-295 CNS 52% | SF-539 CNS 31.8% | UACC-257 melanoma 36.7% | M14 melanoma 41%

Fc1ccc(CNc2cccc3[nH]c(C(F)(F)F)nc23)cc1
active: HOP-92 NSCLC -9.4%
inactive: NCI-H23 lung 99.1% | NCI-H226 lung 93.1% | NCI-H322M lung 104% | HOP-62 NSCLC 80.3% | NCI-H460 lung 83% | NCI-H522 lung 79.7% | A549/ATCC NSCLC 89.2% | 786-0 renal 110% | COLO 205 colon 102% | DU-145 prostate 93.5% | K-562 leukemia 13% | MALME-3M melanoma 103% | MDA-MB-231 breast 73.8% | RXF 393 renal 99.1% | SF-268 CNS 76.9% | SF-295 CNS 89.9% | SF-539 CNS 97% | UACC-257 melanoma 101% | M14 melanoma 109%

Cc1nc2c3c(-c4ccccc4)c(-c4ccccc4)oc3ncn2n1
inactive: NCI-H23 lung 93.1% | NCI-H226 lung 92.2% | NCI-H322M lung 102% | HOP-62 NSCLC 90.7% | NCI-H460 lung 98% | HOP-92 NSCLC 81.7% | NCI-H522 lung 80.8% | A549/ATCC NSCLC 101% | 786-0 renal 99.1% | COLO 205 colon 110% | DU-145 prostate 104% | K-562 leukemia 94.3% | MALME-3M melanoma 109% | MDA-MB-231 breast 83.3% | RXF 393 renal 99.6% | SF-268 CNS 94% | SF-295 CNS 92.7% | SF-539 CNS 90.2% | UACC-257 melanoma 106% | M14 melanoma 102%

c1csc(C2=NN3C(C2)c2ccccc2OC3c2ccncc2)c1 (stereo not given)
inactive: NCI-H23 lung 89.8% | NCI-H226 lung 85.8% | NCI-H322M lung 93.1% | HOP-62 NSCLC 106% | NCI-H460 lung 100% | HOP-92 NSCLC 87.4% | NCI-H522 lung 87% | A549/ATCC NSCLC 96.2% | 786-0 renal 98.7% | COLO 205 colon 112% | DU-145 prostate 97% | K-562 leukemia 99.2% | MALME-3M melanoma 86.9% | MDA-MB-231 breast 89.1% | RXF 393 renal 105% | SF-268 CNS 89.5% | SF-295 CNS 96.1% | SF-539 CNS 96.7% | UACC-257 melanoma 96.5% | M14 melanoma 105%

COC(=O)[C@]12CCC(C)(C)C[C@H]1[C@H]1C(=O)C[C@@H]3[C@@]4(C)c5c([nH]c6ccccc6c5=O)C(C)(C)[C@@H]4CC[C@@]3(C)[C@]1(C)CC2
inactive: NCI-H23 lung 65.8% | NCI-H226 lung 65.7% | NCI-H322M lung 90.4% | HOP-62 NSCLC 85.5% | NCI-H460 lung 66.8% | HOP-92 NSCLC 85.8% | NCI-H522 lung 45.1% | A549/ATCC NSCLC 34.8% | 786-0 renal 86.3% | COLO 205 colon 77.5% | DU-145 prostate 86.5% | K-562 leukemia 18.9% | MALME-3M melanoma 88.1% | MDA-MB-231 breast 86.4% | RXF 393 renal 65.7% | SF-268 CNS 82% | SF-295 CNS 35.6% | SF-539 CNS 92.1% | UACC-257 melanoma 57.4% | M14 melanoma 29%
